Results on 5 compounds are retold here after PubChem BioAssay (NCATS).

Where “and” joins values, the source holds several entries; their conditions need not be identical. Equal values may be shown once. Records with an inconclusive call do not appear. Calls of active or inactive are those of the source. Unless noted, calls follow the shape of the dose curve; as a rule, active = well fitted curve in the direction sought with a large enough effect; inconclusive = small, poorly fitted or top-dose-only effect, or another doubt; inactive = no such curve, though single readings can be large; an effect the other way counts as inactive or inconclusive.

Experiment [1] in a line: Cell Viability - BJ (AID 421; calls by dose curve;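 also: potency is read from the fitted curve at half-maximal effect; cells exposed to compound for 40 hours at 37 °C before readout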). As to conditions: BJ fibroblast viability, qHTS. The method, boiled down:
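Normal human BJ foreskin fibroblasts, 1500/well in complete medium, treated 40 hr at 37 °C. Cellular ATP by CellTiter-Glo luminescence; normalized to DMSO and 100 uM tamoxifen, AC50 from Hill fit.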
In general terms: In qHTS, concentration-response curves come from the screen itself.

Experiment [2] can be described thus: Cell Viability - HepG2 (AID 433; calls by dose curve;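 also: potency is read from the fitted curve at half-maximal effect; potency for ATP loss meaning cytotoxicity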). As to conditions: qHTS. The method, boiled down: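 Cytotoxicity read as ATP loss (CellTiter-Glo luminescence) after 40 hr compound exposure of HepG2, 1500 cells/well, 37 °C. AC50 by Hill equation; 0% set by DMSO, 100% inhibition by 100 uM tamoxifen.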
The nature of experiment [3]: Cell Viability - MRC5 (AID 434; calls by dose curve;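 also: potency is read from the fitted curve at half-maximal effect; cells exposed to compound for 40 hours at 37 °C; potency reflects cytotoxicity seen as loss of intracellular ATP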). Particulars: MRC5 lung fibroblast viability, qHTS. The method in brief: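 Decrease in intracellular ATP, quantified by luciferase light output, reflects compound toxicity toward MRC5 cells exposed for 40 hr in complete culture medium. Concentration-response curves, scaled between DMSO and 100 uM tamoxifen, gave AC50 values.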
A short description of experiment [4]: Cell Viability - HUV-EC-C (AID 542). Also: % is scaled to controls: 0 for no effect and ±100 for the full control effect; nearly all actives have a fitted effect of over 35% in size. The method in brief:
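Concentration-dependent ATP loss in HUV-EC-C cells is the measure. Exposure lasts 40 hr at 37 °C; luminescence follows CellTiter-Glo addition, and Hill fits give AC50.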

Experiment [5] is described as follows: Cellular Toxicity (caspase-3) Jurkat (AID 655).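 Also: cells exposed to compound for 16 h at 37 °C before reading.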 As to conditions: Jurkat caspase-3 activation, luminescence; caspase-3 activation: at 92.2 µM (top of the series), DMSO = 0%, tamoxifen = 100%. The method in brief:
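Luminescent Caspase-Glo 3/7 read-out (20 min, room temperature) after 16 h compound treatment at 37 C of 5000 Jurkat cells per well. AC50 derived by Hill-equation fitting, scaled between DMSO basal and 100 uM tamoxifen stimulation.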

Experiment [6] in a line: Cellular Toxicity (caspase-3) H-4-II-E (AID 663).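 Also: cells exposed to compound for 16 hr before readout.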 Particulars: Potency: caspase-3 activation. The method, boiled down: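 Caspase 3/7 activation measured in H-4-II-E cells in complete culture medium after 16 hr treatment at 37 °C, using luciferase-coupled substrate readout; AC50 values come from Hill-equation fits of normalized concentration-response data.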
Experiment [7] is described as follows: Cellular Toxicity (caspase-3) NIH 3T3 (AID 666).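 Also: caspase signal read after 16 h compound exposure; 0% = DMSO basal and 100% = 100 µM tamoxifen stimulation.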 The method, boiled down: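 Activity: caspase-3/7 induction, NIH 3T3 cells, 16 hr treatment at 37°C, luminescent Caspase-Glo detection; AC50 via Hill equation.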
The target in experiment [8] is Cytochrome P450 3A4 (Homo sapiens) (UniProt P08684). Kind of experiment: qHTS Assay for Inhibitors and Substrates of Cytochrome P450 3A4 (AID 884). Also: % is scaled to controls: 0 for no effect and ±100 for the full control effect; nearly all actives have a fitted effect of over 50% in size. The method in brief: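 Luminescent readout of luciferin produced by CYP3A4 (20 nM) dealkylation of Luciferin-PPXE, 25 uM (its KM). NADPH-driven reaction ran 60 min at RT after 10 min compound preincubation; data scaled to 57 uM ketoconazole as 100% inhibition.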
Sequence of Cytochrome P450 3A4 (Homo sapiens) (P08684 whole entry, looked up): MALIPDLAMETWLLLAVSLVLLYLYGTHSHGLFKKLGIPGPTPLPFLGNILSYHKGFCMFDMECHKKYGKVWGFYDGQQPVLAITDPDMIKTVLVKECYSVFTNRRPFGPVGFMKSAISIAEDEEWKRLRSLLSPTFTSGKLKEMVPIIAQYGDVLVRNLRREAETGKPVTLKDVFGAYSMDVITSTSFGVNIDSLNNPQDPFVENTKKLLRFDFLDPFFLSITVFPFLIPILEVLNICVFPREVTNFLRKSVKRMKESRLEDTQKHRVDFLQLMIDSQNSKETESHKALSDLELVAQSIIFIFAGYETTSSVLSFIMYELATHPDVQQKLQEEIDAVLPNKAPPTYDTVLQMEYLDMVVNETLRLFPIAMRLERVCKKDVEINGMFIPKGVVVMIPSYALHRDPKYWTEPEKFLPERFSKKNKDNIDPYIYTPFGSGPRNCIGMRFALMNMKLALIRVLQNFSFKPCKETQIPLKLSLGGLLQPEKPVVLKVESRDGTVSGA

A short description of experiment [9]: MultiTox-Fluor Cytotoxicity Assay - LYMP1-001 - Dead Cells (AID 946).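 Also: 0% = DMSO and 100% = tetraoctylammonium bromide.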 The method, boiled down: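 LYMP1-001 lymphoblastoid cells (2500/well) treated 16 h at 37 C. Dead-cell protease cleavage of bis-AAF-R110 read at Ex/Em 485/520. Normalized to DMSO and 15 uM tetraoctylammonium bromide; AC50 from Hill fits.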
Experiment [10] in a line: Cell Viability - LYMP1-002 - Assay at 16 hr (AID 948).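 Also: 0% = DMSO alone and full effect = 92 µM tetraoctylammonium bromide.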 The method in brief: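 ATP luminescence (CellTiter-Glo) was measured after 16 hr compound exposure at 37 C of 2500 lymphoblastoid LYMP1-002 cells per well. Concentration-response curves were fitted with the Hill equation to give AC50.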
A short description of experiment [11]: MultiTox-Fluor Cytotoxicity Assay - LYMP1-002 - Live Cells (AID 955). Also: % is scaled to controls: 0 for no effect and ±100 for the full control effect. The method in brief: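 In this qHTS viability format, lymphoblastoid cells (LYMP1-002, human) received compound for 16 hr at 37 C. Fluorogenic GF-AFC cleavage by viable cells was detected at 405/510 nm after 1 h at room temperature.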
A short description of experiment [12]: MultiTox-Fluor Cytotoxicity Assay - LYMP1-002 - Dead Cells (AID 960).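 Also: 0% = DMSO and 100% = tetraoctylammonium bromide; nearly all actives have a fitted effect of over 60% in size.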 The method in brief:
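Concentration-dependent increases in membrane-leaked protease activity are quantified in LYMP1-002 cells after 16 hr treatment; values are normalized against DMSO and tetraoctylammonium bromide (15 uM) controls and AC50 derived by Hill modeling.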

The nature of experiment [13]: MultiTox-Fluor Cytotoxicity Assay - LYMP1-003 - Dead Cells (AID 961).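 Also: 0% = DMSO and 100% = tetraoctylammonium bromide; nearly all actives have a fitted effect of over 70% in size.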 The method, boiled down:
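LYMP1-003 human lymphoblastoid cells (2500/well) exposed to compound 16 h at 37 C in complete medium; dead-cell protease read with bis-AAF-R110 fluorescence (Ex/Em 485/520) after 60 min at room temperature. Normalized to DMSO and 15 uM tetraoctylammonium bromide; AC50 from Hill fit.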

Experiment [14] is described as follows: MultiTox-Fluor Cytotoxicity Assay - LYMP1-003 - Live Cells (AID 962).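 Also: 0% = DMSO only and full loss = 92 µM tetraoctylammonium bromide; cytotoxic hits lower the live-cell protease signal.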 The method, boiled down: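 Human lymphoblastoid line LYMP1-003 in complete culture medium, treated 16 hr with titrated compounds. Viable cells quantified via cell-permeant GF-AFC substrate fluorescence; AC50 derived by Hill fitting.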
Experiment [15] in a line: Cell Viability - LYMP2-018 (AID 985).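 Also: compound exposure lasted 24 hr at 37 °C; nearly all actives have a fitted effect of over 50% in size.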 Also: potency is read from the fitted curve at half-maximal effect. The method, boiled down:
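In this qHTS viability assay, cells are treated for 24 hr and cellular ATP is quantified by luciferase-based luminescence, with tetraoctylammonium bromide as positive control.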

Experiment [16] can be described thus: Cell Viability - LYMP1-002 - Assay at 24 hr (AID 993). Also: % is scaled to controls: 0 for no effect and ±100 for the full control effect. The method in brief:
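Viability was judged from intracellular ATP using a luciferase read-out, following a 24-hour compound incubation at 37 C of lymphoblastoid cells seeded at 2500 per well. Concentration-response data were fitted to the Hill equation for AC50.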

Experiment [17] in a line: qHTS assay for small molecule antagonists of retinoid X receptor alpha signaling (AID 588546; active = well fitted inhibition curve with a large enough effect in the signal ratio, with a control signal flat, not every such curve was filed as active; the % refers to the signal ratio; also: potency is read from the fitted curve at half-maximal effect;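 as to max response: cells stimulated with 9-cis-retinoic acid as agonist; % is scaled to controls: 0 for no effect and ±100 for the full control effect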). Particulars: HEK293T RXRa-UAS-bla, beta-lactamase ratio, antagonist mode; measured here: W530 green channel, cytotoxicity proxy. The method, boiled down: (§1)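 Beta-lactamase reporter inhibition, read as CCF4 fluorescence ratio (ex 405, em 460/530 nm) after 2 h at RT. HEK293T UAS-bla cells, 2500/well, were stimulated with 9-cis-RA at 500 or 100 nM final alongside test compound for 18 h at 37 C.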

The target in experiment [18] is Retinoic acid receptor RXR-alpha (Homo sapiens) (UniProt P19793). The experiment is described as above. As to conditions: HEK293T RXRa-UAS-bla, beta-lactamase ratio, antagonist mode. The method in brief: as §1
Sequence of Retinoic acid receptor RXR-alpha (Homo sapiens) (P19793 whole entry, looked up): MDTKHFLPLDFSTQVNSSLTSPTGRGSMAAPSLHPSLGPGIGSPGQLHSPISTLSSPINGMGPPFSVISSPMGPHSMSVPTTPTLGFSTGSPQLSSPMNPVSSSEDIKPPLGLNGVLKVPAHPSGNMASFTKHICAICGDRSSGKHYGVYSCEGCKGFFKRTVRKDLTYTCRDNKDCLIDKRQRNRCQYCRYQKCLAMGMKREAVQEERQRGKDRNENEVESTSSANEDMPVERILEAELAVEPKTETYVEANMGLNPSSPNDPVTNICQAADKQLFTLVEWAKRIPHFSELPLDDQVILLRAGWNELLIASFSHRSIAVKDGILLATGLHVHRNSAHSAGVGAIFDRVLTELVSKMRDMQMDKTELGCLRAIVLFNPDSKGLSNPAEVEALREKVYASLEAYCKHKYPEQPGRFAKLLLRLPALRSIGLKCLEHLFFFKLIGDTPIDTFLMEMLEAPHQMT
Experiment [19] is described as follows: qHTS assay for small molecule disruptors of the mitochondrial membrane potential - 5 hr assay (AID 651755; calls by dose curve; also: nearly all actives have a fitted effect of over 40% in size; also: potency is read from the fitted curve at half-maximal effect). The method in brief: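 Seed HepG2 overnight, add compound, incubate 5 hr at 37C and 5% CO2, stain 30 min with Mito-MPS, then measure monomer (490/535 nm) and aggregate (540/590 nm) fluorescence.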
Experiment [20] in a line: qHTS assay for cell viability of HEK293 cells (AID 743288). Also: % is scaled to controls: 0 for no effect and ±100 for the full control effect; nearly all actives have a fitted effect of over 50% in size. Particulars: ATP luminescence (CellTiter-Glo), 18 h; max response: stronger effect = lower value. The method in brief: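 Readout is luciferase-coupled ATP content (CellTiter-Glo luminescence, 30 min room temperature) as a measure of metabolically competent cells. Parental HEK293 cells were plated 5 h or more before compound addition, then treated 18 h at 37 C.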

Consider `CCCCOC(=O)COc1ccc(Cl)cc1Cl`, for which the Potency in experiment [1], in experiment [2] and in [3] was > 92 µM (inactive) in each case. Moreover, the Potency entry in experiment [4], in experiment [5], in experiment [6], in [8], in experiment [9] and in experiment [10] was “inactive” throughout. Besides, the Potency entry in [12], in experiment [13], in experiment [14], in experiment [15], in [16] and in [19] was “inactive” in each case. The outcome in experiment [7] and in experiment [11] was inactive. The max response in experiment [17] was -10.2% and -6.39%; in experiment [18], 5.43% (inactive) and -12.7% (inactive); in [20] it was -2.46% (inactive) and -7.81% (inactive).
As for `O=C=Nc1ccc(Cl)c(Cl)c1`, the Potency entry in experiment [6], in experiment [8], in [10], in experiment [12], in experiment [14] and in [16] was “inactive” in each case. The compound was called inactive in [7]. For the same compound, the max response in experiment [17] was 26.4%. Besides, the Potency is 14.1 µM (active) in experiment [18] and 5.96 µM (active) in experiment [19].
Consider `Nc1cc([N+](=O)[O-])ccc1O`, for which the Potency in experiment [1] is > 92 µM (inactive); in [2], > 92 µM (inactive); in experiment [3] it was > 92 µM (inactive); in experiment [19] it was 29.8 µM (active). Further, the Potency entry in [4], in [5], in experiment [6], in experiment [8], in experiment [9] and in experiment [10] was “inactive” each time. Besides, the Potency result in experiment [12], in [13], in experiment [14], in experiment [15] and in [16] was “inactive” throughout. In addition, the result in experiment [7] and in [11] was inactive. The max response in experiment [17] was -1.99% and 10.2%; in experiment [18], 2.5% (inactive) and -26.6% (inactive); in experiment [20], 11.2% (inactive) and -4.43% (inactive).
Turning to `O=C(O)c1ccc([N+](=O)[O-])cc1`, the Potency in experiment [1], in experiment [2] and in [3] was > 92 µM (inactive) throughout. Further, the Potency entry in experiment [4], in experiment [6], in [8], in [9], in [10] and in experiment [12] was “inactive” in each case. Further, the Potency result in experiment [13], in experiment [14], in experiment [15], in experiment [16] and in [19] was “inactive” throughout. Also, in [5], the caspase-3 activation was 85.2% (active). Further, the call in experiment [7] and in experiment [11] was inactive. Moreover, the max response in experiment [17] was -8.75% and -3.59%; in experiment [18], 3.05% (inactive) and 5.55% (inactive); in [20] it was -3.6% (inactive) and -1.43% (inactive).
Regarding `C/C=C/C=C/C=O`, the Potency was > 92 µM (inactive) in experiment [1], > 92 µM (inactive) in experiment [2], > 92 µM (inactive) in [3] and 39.8 µM (active) in [15]. Besides, the Potency result in experiment [4], in experiment [5], in [6], in experiment [8], in [9] and in experiment [10] was “inactive” throughout. Also, the Potency entry in experiment [12], in [14], in [16] and in experiment [19] was “inactive” throughout. Further, the outcome in [7] and in experiment [11] was inactive. Besides, the max response in experiment [20] is -1.13% (inactive).
